# Source: PubChem BioAssay (NCI)
# About 83,000 compounds went through this panel and 20% of them were active in at least one assay; those are over-represented in the sample as a whole.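 Method: cells in 96-well plates; compound added at one concentration; 48 h incubation; percent growth measured; values under 10 scored active.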 A number with no mark means an inactive call. Active and inactive are the calls of the source.
# Tests used:
# Assay in all cases: NCI-60 one-dose screen, 48 h (100 = growth as untreated, 0 = no growth, -100 = all killed)
# Details in all cases: 10 µM unless noted
# SR leukemia = tested on: SR leukemia
# RPMI-8226 leukemia = tested on: RPMI-8226 leukemia
# OVCAR-8 ovarian = tested on: OVCAR-8 ovarian
# OVCAR-5 ovarian = tested on: OVCAR-5 ovarian
# OVCAR-4 ovarian = tested on: OVCAR-4 ovarian
# SK-OV-3 ovarian = tested on: SK-OV-3 ovarian
# IGROV1 ovarian = tested on: IGROV1 ovarian
# OVCAR-3 ovarian = tested on: OVCAR-3 ovarian
# HS 578T breast = tested on: HS 578T breast
# NCI/ADR-RES ovarian = tested on: NCI/ADR-RES ovarian
# T-47D breast = tested on: T-47D breast
# BT-549 breast = tested on: BT-549 breast
# MDA-MB-435 melanoma = tested on: MDA-MB-435 melanoma
# SW-620 colon = tested on: SW-620 colon
# MCF7 breast = tested on: MCF7 breast
# HCT-116 colon = tested on: HCT-116 colon
# HCC-2998 colon = tested on: HCC-2998 colon
# KM12 colon = tested on: KM12 colon
Compound,growth (SR leukemia),growth (RPMI-8226 leukemia),growth (OVCAR-8 ovarian),growth (OVCAR-5 ovarian),growth (OVCAR-4 ovarian),growth (SK-OV-3 ovarian),growth (IGROV1 ovarian),growth (OVCAR-3 ovarian),growth (HS 578T breast),growth (NCI/ADR-RES ovarian),growth (T-47D breast),growth (BT-549 breast),growth (MDA-MB-435 melanoma),growth (SW-620 colon),growth (MCF7 breast),growth (HCT-116 colon),growth (HCC-2998 colon),growth (KM12 colon)
Cc1ccc(C2C3CC4CCCCC4N3[C@@]3(C(=O)Nc4cc(Cl)ccc43)C2C(=O)c2nc3ccccc3[nH]2)cc1 (stereo partly specified),21.2%,9.27% (active),56.7%,49%,30.6%,77.6%,26.4%,33.4%,61%,41.7%,27.4%,52.8%,26.5%,29.8%,13.8%,19.5%,38.4%,38%
N/C(=N\N=C\c1cc2ccccc2[nH]1)N/N=C/c1cc2ccccc2[nH]1,6.87% (active),88.2%,97.4%,109%,83%,88.6%,64.4%,93.9%,90.3%,100%,88.8%,98.7%,104%,101%,69.8%,86.8%,99.6%,97.6%
Clc1ccc(N2N=C(c3cccc(Nc4ccncc4)c3)CC2c2ccccc2)cc1 (stereo unspecified),51.7%,92.7%,94.5%,90%,88.9%,87.6%,92.9%,97.1%,72.7%,101%,96.9%,92.9%,67.5%,86.2%,76.2%,-78.7% (active),97%,90.4%
O=[N+]([O-])c1cccc(-c2nc(-c3ccc(Cl)cc3Cl)cn2-c2ccccc2)c1,-65% (active),61.7%,-59.2% (active),12.1%,-93.3% (active),33.4%,29.7%,-55.9% (active),-38.8% (active),-1.46% (active),15.6%,176%,-39.5% (active),-52.4% (active),20.7%,-93.2% (active),-1.15% (active),-64.4% (active)
CCOC(=O)c1c(C)nc2c(c1N)C(=O)C(=O)N2Cc1ccc(C(F)(F)F)cc1,23.3%,27.2%,63.3%,91.7%,69.3%,82.9%,62.5%,18%,65.7%,17.7%,44%,53.4%,6.09% (active),35.6%,11.7%,27.2%,98.1%,27.8%
CCCCN(CCCC)CCc1c(C)cc(C)c(CCN(CCCC)CCCC)c1O,25.8%,1.92% (active),47.5%,45.6%,30.8%,25.5%,32.9%,14.7%,58.3%,75.7%,5.78% (active),43.3%,17.1%,24.1%,12.8%,6.6% (active),19.6%,41.4%
Cc1cc(C(=O)Nc2ncnc3nc[nH]c23)no1,89.6%,95%,102%,116%,114%,97.2%,89.6%,108%,95.5%,106%,103%,106%,102%,96.1%,93.3%,105%,104%,99.5%
[2H]C1([2H])NC([2H])([2H])C([2H])([2H])N(c2ccc(Nc3ncc4cc(C(=O)N(C)C)n(C5CCCC5)c4n3)nc2)C1([2H])[2H],39.8%,34.8%,85.2%,39.8%,92.7%,58.3%,73.4%,107%,71.2%,104%,68%,92.9%,68.7%,42.2%,45%,55.3%,89.9%,54.5%
C=C(C)[C@@H]1CC[C@]2(C=O)CC[C@]3(C)[C@H](CC[C@@H]4[C@@]5(C)CCCNC(C)(C)[C@@H]5CC[C@]43C)[C@@H]12,-31.4% (active),12.3%,90.9%,93.3%,82.3%,106%,50.8%,77.5%,89.1%,85.3%,57.8%,88.7%,66.6%,-31.4% (active),30%,25.4%,41.6%,58.6%
Clc1cc(Cl)cc(N2N=C(c3cccc(Nc4ccncc4)c3)CC2c2ccc(Br)cc2)c1 (stereo unspecified),3.33% (active),21.3%,-13.7% (active),77.2%,2.37% (active),83.3%,12.3%,57.6%,46.7%,51.2%,81.1%,112%,-14.7% (active),-72.1% (active),-46.4% (active),108%,-39.9% (active),-34.3% (active)
CCCCCCCCCCCCCCCC(=O)OC[C@@]1(O)C[C@@]23CC[C@@H]4C(C)(C)CCC[C@@]4(C)[C@@H]2CC[C@H]1C3,22.9%,81.9%,92.3%,108%,97.7%,113%,107%,103%,98.9%,102%,83.5%,86.7%,107%,108%,60.5%,-79.1% (active),118%,111%
Fc1ccc(-n2cc(COc3ncnc4sc5c(c34)CCCC5)nn2)cc1Cl,93.5%,96%,96.7%,96.6%,99.7%,103%,91.9%,112%,104%,95.1%,95.1%,103%,99%,101%,95%,101%,114%,105%
Cc1ccc2[nH]c(=S)n(-c3ccc(S(=O)(=O)Nc4ccc(Cl)nn4)cc3)c(=O)c2c1,94.2%,103%,97.7%,103%,110%,108%,105%,108%,94.4%,103%,96.7%,83.3%,102%,96.2%,95%,39.7%,104%,104%
CCC(=O)c1ccc(O)c(OC)c1,108%,93.7%,99.4%,107%,107%,122%,102%,110%,95.7%,104%,109%,114%,114%,101%,108%,91.2%,101%,113%
CCN1C(=O)/C(=c2\sc3n(c2=O)NC2C(N=3)N(CC)C(=O)N2CC)c2ccccc21 (stereo unspecified),22.7%,64.9%,46.5%,53.8%,46%,70.2%,41.6%,-12.7% (active),37%,12.1%,36.3%,58.8%,-38.6% (active),39.5%,37.2%,12.9%,58.9%,20.1%
C/C(=C(/c1ccccc1)c1ccc(OCC(O)CN2CCOCC2)cc1)c1ccccc1 (stereo unspecified),47.2%,75%,88.5%,87.2%,89.3%,91.3%,96.2%,90.4%,90.8%,93.2%,60.3%,93.3%,90.7%,88.6%,84.2%,46.3%,102%,63.6%
O=C(CN1CCOCC1)Nc1ccc2ncnc(Nc3ccc(OCc4cccc(F)c4)c(Cl)c3)c2c1,64.3%,44.7%,63.1%,69.2%,72%,6.86% (active),23.2%,58%,100%,44.7%,18.5%,70.8%,72.1%,109%,54.7%,64.5%,88.6%,83.2%
